Screens deposited in PubChem by several laboratories.
CYP2C9 inhib: blockers of cytochrome P450 2C9 activity – biochemical, luminescence, ADME assay, primary screen; inhibition, % at 5 µM; CYP2C9 Supersomes, luciferin-H conversion; 96,000 compounds, 20% hits;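 active = blocking of liver enzyme CYP2C9 beyond about 50% at 5 µM, limit read from the data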
MRP-1 activ: H69AR viability gain despite doxorubicin, primary screen, MRP-1 activator project, H69AR cells, CellTiter-Glo; viability rescue; viability increase, % at 10 µM; 140,000 compounds, 0.61% hits;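 active = viability gain under doxorubicin at or above a set limit, the compound median plus 3 SD, cut at about 4.7% in these data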;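 note: MRP-1 overexpressing cells given doxorubicin 25 µM after compound pretreatment; 18-22 h compound pretreatment then 72 h with doxorubicin before readout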
CYP2C9 activ: human CYP2C9 activators, primary screen, biochemical, luminescence | recombinant CYP2C9, luciferin-H conversion; active compounds read high; factor 1 = untreated enzyme, 0 = blocked | activation factor at 5 µM | Cytochrome P450 2C9 (Homo sapiens), P11712 | 96,000 compounds, 1.4% hits;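 active = activation factor of 2 or more for CYP2C9 at a 5 µM dose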
MRP resist rev: reversal of MRP1-mediated doxorubicin resistance, primary screen, H69AR cells, doxorubicin co-treatment | H69AR cells + 2 uM doxorubicin, CellTiter-Glo, 72 h | differential viability (reversal), % at 10 µM | 85,000 compounds, 0.04% hits;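 active = viability drop by adding the cancer drug above about 55%, with treated viability meeting a 40% cutoff, limit read from the data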;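 note: larger differential means the compound sensitizes cells more to doxorubicin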
CYP2C19 inh: blockers of cytochrome P450 2C19 activity – biochemical, luminescence, ADME assay, primary screen; CYP2C19 Supersomes, luciferin-H EGE luminescence, 30 min; inhibition, % at 5 µM; 96,000 compounds, 21% hits; AID 778, 2007;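 active = CYP2C19 inhibition above a set limit at 5 µM in the primary screen, cut at about 50% in these data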
Target sequence (P33261 whole entry, looked up): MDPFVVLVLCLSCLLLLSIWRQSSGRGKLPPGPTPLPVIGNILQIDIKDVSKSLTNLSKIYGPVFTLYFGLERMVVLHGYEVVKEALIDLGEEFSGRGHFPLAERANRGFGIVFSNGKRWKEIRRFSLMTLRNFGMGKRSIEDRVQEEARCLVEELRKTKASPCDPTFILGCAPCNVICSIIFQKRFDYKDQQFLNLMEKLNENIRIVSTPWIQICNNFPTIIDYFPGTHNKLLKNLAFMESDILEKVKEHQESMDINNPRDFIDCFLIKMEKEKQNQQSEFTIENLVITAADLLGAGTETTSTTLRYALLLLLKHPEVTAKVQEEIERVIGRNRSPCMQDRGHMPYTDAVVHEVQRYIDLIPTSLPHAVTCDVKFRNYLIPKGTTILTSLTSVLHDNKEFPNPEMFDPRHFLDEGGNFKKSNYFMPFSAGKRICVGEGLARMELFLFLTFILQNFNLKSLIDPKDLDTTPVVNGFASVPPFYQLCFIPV
CYP2C19 activ: human CYP2C19 activators, primary screen, biochemical, luminescence | Cytochrome P450 2C19 (Homo sapiens), P33261 | recombinant CYP2C19, luciferin-H EGE luminescence; active compounds read high; 0 = fully inhibited enzyme, 1 = untreated enzyme | activation factor at 5 µM | 96,000 tested, under 10 active;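 active = activation factor of at least 2 at 5 µM in the primary screen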
A number is an active result; n = inactive; x = not tested or not shown. Only some compounds are listed: those with a hit (about 21% of all), similar ones and a draw of the others.

SMILES	CYP2C9 inhib	MRP-1 activ	CYP2C9 activ	MRP resist rev	CYP2C19 inh	CYP2C19 activ
Cc1c(C#N)c2ncnc(N)c2n1-c1ccccc1	n	n	n	n	n	n
CCn1c(SCC(=O)Nc2ccccc2C(=O)OC)nnc1-c1ccoc1C	n	n	n	n	94	n
Cc1csc(Cn2c(CN(C)C)nc3ccccc3c2=O)n1	n	n	n	n	n	n
Cc1ccc(CNC(=O)CN(C)S(=O)(=O)c2cccc3nsnc23)cc1	n	n	n	n	59	n
O=C(CCCCCCN1C(=O)c2ccccc2C1=O)N1CCC(c2ccccc2)C1 (configuration not stated)	x	n	x	n	x	x
CNC(=O)C1C2C=CC3(O2)C1C(=O)N(C1CC1)C3C(=O)NCc1ccc(OC)cc1 (configuration not stated)	n	n	n	n	n	n
COc1ccc(NC(=O)CCCCCN2C(=O)CCC2=O)cc1Cl	n	n	n	n	n	n
COCCn1c(SCc2nc3ccccc3s2)nc2ccccc21	85.9	n	n	n	100.2	n
COc1cc(Cl)c(C)cc1NC(=O)CSc1ccc(C)cc1	n	n	n	x	n	n
CCn1c(SCC(O)c2ccccc2)nnc1-c1ccccc1 (configuration not stated)	x	n	x	x	x	x
CC(=O)N(Cc1ccco1)c1nc(C(=O)Nc2ccc(Cl)cc2)c(C)s1	x	n	x	x	x	x
COCCn1cnnc1SCC(=O)c1ccc(S(=O)(=O)N2CCCC2)cc1	n	n	n	n	57	n
CCCNC(=O)c1c[nH]c2ccc(S(=O)(=O)N(C)c3ccc(OCC)cc3)cc2c1=O	83	n	n	n	n	n
CC(C)COc1cccc(C(=O)NC(=S)NCc2cccnc2)c1	x	n	x	x	x	x
Cc1ccc(NC(=O)CSc2nc(NS(=O)(=O)c3ccc(C)cc3)cc(=O)[nH]2)cc1	65	n	n	n	n	n
CCOC(=O)C1CCN(S(=O)(=O)c2ccc(Cl)cc2OC)CC1	n	n	n	n	84.2	n
CCOC(=O)c1cc(-c2nnc(-c3ccc(Oc4ccccc4)cc3)o2)c(C)nc1C	63	n	n	n	n	n
O=C(Nc1ccc2c(c1)OCO2)C1CCCN1C(=O)NCc1ccccc1 (configuration not stated)	72	n	n	n	97	n
Cc1ccc(-c2ccc(/C=N/N3C(=O)C4C5C=CC(CC5)C4C3=O)o2)c([N+](=O)[O-])c1 (configuration not stated)	70.1	n	n	n	n	n
Cc1cccc(Nc2ncccc2C(=O)NCc2cccs2)c1C	57	n	n	x	n	n
COC(=O)C1C(=O)c2c([nH]c(C(=O)OC3CCCC3C)c2C)CC1C (configuration not stated)	56	n	n	n	n	n
CCN(CC)S(=O)(=O)c1cccc(NC(=O)C2SC(=Nc3ccc(C)cc3C)C(C(=O)NC(C)COC)=C2N)c1 (configuration not stated)	83	n	n	x	n	n
Cc1cc(NC(=O)c2cccc(S(=O)(=O)N3CCCCCC3)c2)no1	n	n	n	n	n	n
Cn1c(=O)c(=O)n(C)c2cc(S(=O)(=O)N3CCN(C4CCCCC4)CC3)ccc21	n	n	2.5	n	n	n
Cc1ccc(-n2c(C)cc(C3N=C(N)Nc4nc5ccccc5n43)c2C)c(C)c1 (configuration not stated)	77	n	n	n	61	n
SMILES	CYP2C9 inhib	MRP-1 activ	CYP2C9 activ	MRP resist rev	CYP2C19 inh	CYP2C19 activ
CC(C)(C)c1cc(=O)n(-c2ccccc2)[nH]1	x	n	x	x	x	x
CC(=O)Nc1cc(ON=C(C)C)cc([N+](=O)[O-])c1	x	n	x	x	x	x
CCC(CO)Nc1ncnc2c1cnn2-c1ccc(Cl)cc1 (configuration not stated)	65.2	n	n	n	n	n
COC(=O)c1sc(NC(=O)COc2ccc(C)cc2)nc1C	59.5	n	n	n	n	n
Cc1ccc2[nH]c(=O)c(CN(CC3CCCO3)S(=O)(=O)c3c(C)ccc4nsnc34)cc2c1 (configuration not stated)	52	n	n	n	n	n
CCCCn1c(SCc2nc(N)nc(N3CCCCC3)n2)nc2c1c(=O)n(C)c(=O)n2C	x	n	x	x	x	x
CCOC(=O)CCn1cc(F)c(=O)n(Cc2ccccc2)c1=O	n	n	n	n	51.7	n
Cc1ccc(C)c(/C=N/NC(=S)NCCc2ccccc2)c1	n	n	n	x	n	n
COc1ccc(NC(=O)CSc2ccc3ccccc3c2)cc1S(=O)(=O)N1CCCCC1	x	n	x	x	x	x
N#CCSC1=Nc2ccccc2C2=NC(CCC(=O)N3CCN(c4ccccc4)CC3)C(=O)N12 (configuration not stated)	72.8	n	n	n	n	n
COc1ccc(OCCN(C)Cc2ccccc2)cc1	n	n	n	n	68.4	n
CCN(CC)S(=O)(=O)c1ccc(N2CCCC2)c(C(=O)OCC(=O)/C(C#N)=C(\C)N)c1	82	n	n	n	80	n
CC(=S)c1c(C)cc2cc(C)ccn12	x	n	x	x	x	x
O=C(Nc1ccc(Br)cc1)c1cccc(N2C(=O)C3C4CCC(C4)C3C2=O)c1 (configuration not stated)	x	n	x	x	x	x
CCC(C)NS(=O)(=O)c1cccs1 (configuration not stated)	n	n	n	n	n	n
O=C(CSc1ncn[nH]1)Nc1cccc(S(=O)(=O)N2CCCCCC2)c1	x	n	x	x	x	x
CCCN(CCC)C(=O)CSc1nc2ccsc2c(=O)n1NC(=O)c1ccccc1	66	n	n	n	n	n
CCC(C)C(=O)Nc1nc(C)c(-c2csc(Nc3cc(OC)ccc3OC)n2)s1 (configuration not stated)	75	n	n	x	n	n
CCCn1nnc(NC(=O)c2ccc(Cl)cc2Cl)n1	n	n	n	n	89	n
O=C1C2C3c4ccccc4C(c4ccccc43)C2C(=O)N1c1nc(-c2ccccc2)cs1 (configuration not stated)	62.0	n	n	x	n	n
Cn1c(=O)[nH]c(=O)c2c1nc(N1CCN(Cc3ccccc3)CC1)n2CCSc1ncccn1	n	n	n	n	75	n
O=c1c2ccccc2nc(-c2ccco2)n1Cc1ccccc1	n	n	n	n	n	n
CCOc1ccc(/C=C/C(=O)NCc2ccccc2)cc1	x	n	x	x	x	x
CCNC(=S)NN(c1ccccc1)c1ccccc1	n	n	n	x	96	n
Cc1ccc(S(=O)(=O)N(Cc2cc3cc4c(cc3[nH]c2=O)OCCO4)CC2CCCO2)cc1 (configuration not stated)	n	n	n	n	n	n
Cc1cccc(NS(=O)(=O)c2ccccc2)n1	n	n	n	n	n	n
CC(=O)C1=C(c2ccccc2)NC(=O)NC1c1ccccc1OCC#N (configuration not stated)	n	n	n	n	n	n
